Source: PubChem BioAssay (Tox21)
Inconclusive results are not listed. Active and inactive are the calls of the source. Unless noted, calls come from the whole dose curve; as a rule, active = well fitted curve in the direction sought with a large enough effect in the repeat runs; inconclusive = weak or mixed curves; inactive = flat fitted curve, though single readings scatter.

Columns and labels:
[1] = qHTS assay to test for compound auto fluorescence at 535 nm (green) in HEK293 cells (AID 720680)
[2] = qHTS assay to test for compound auto fluorescence at 460 nm (blue) in HEK293 cell free culture (AID 720681)
How it was run: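 Test compounds were pinned into cell-free culture medium (DMEM with 10% FBS) and fluorescence was read directly at Ex/Em 405/460 nm. Signals were expressed as fluorescence equivalents of triamterene, with DMSO vehicle as control.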

[3] = qHTS assay to test for compound auto fluorescence at 535 nm (green) in HEK293 cell free culture (AID 720682)
How it was run: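 Fluorescein serves as the green reference fluorophore; each compound's intrinsic emission at 535 nm (excitation 485 nm) is reported as an equivalent amount of that dye, measured in serum-containing DMEM without cells.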

[4] = qHTS assay to test for compound auto fluorescence at 590 nm (red) in HEK293 cell free culture (AID 720683)
How it was run: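 Tox21 10K library compounds were pinned into cell-free DMEM with 10% FBS and fluorescence was read at excitation 540 nm. Activity is expressed as Rose Bengal sodium equivalency.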

[5] = qHTS assay to test for compound auto fluorescence at 590 nm (red) in HepG2 cell free culture (AID 720684)
How it was run: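 Red fluorescence (540 nm excitation, 590 nm emission) was measured after compound transfer into cell-free MEM supplemented with 10% FBS. Values are equivalencies against Rose Bengal sodium.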

[6] = qHTS assay to test for compound auto fluorescence at 460 nm (blue) in HepG2 cell free culture (AID 720685)
How it was run: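 Compound (23 nL) or DMSO pinned into cell-free MEM with 10% FBS; blue fluorescence read at 405/460 nm excitation/emission, expressed as auto-fluorescence equivalency to triamterene.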

[7] = qHTS assay to test for compound auto fluorescence at 535 nm (green) in HepG2 cell free culture (AID 720686)
[8] = qHTS assay to test for compound auto fluorescence at 460 nm (blue) in HepG2 cells (AID 720687)
How it was run: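 Cells (2,000/well in MEM with 10% FBS) attached overnight at 37 C, then were exposed to compound or DMSO for 1 hr at 37 C, 5% CO2. Fluorescence read at Ex/Em 405/460 nm, expressed as triamterene-equivalent signal.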

[9] = target: Glucocorticoid receptor (Homo sapiens) (UniProt P04150); experiment: qHTS assay to identify small molecule agonists of the glucocorticoid receptor (GR) signaling pathway (AID 720691; active = well fitted activation curve with a large enough effect in the signal ratio in the repeat runs, not every such curve was filed as active; the % refers to the signal ratio)
Glucocorticoid receptor (Homo sapiens), sequence (P04150 whole entry, looked up): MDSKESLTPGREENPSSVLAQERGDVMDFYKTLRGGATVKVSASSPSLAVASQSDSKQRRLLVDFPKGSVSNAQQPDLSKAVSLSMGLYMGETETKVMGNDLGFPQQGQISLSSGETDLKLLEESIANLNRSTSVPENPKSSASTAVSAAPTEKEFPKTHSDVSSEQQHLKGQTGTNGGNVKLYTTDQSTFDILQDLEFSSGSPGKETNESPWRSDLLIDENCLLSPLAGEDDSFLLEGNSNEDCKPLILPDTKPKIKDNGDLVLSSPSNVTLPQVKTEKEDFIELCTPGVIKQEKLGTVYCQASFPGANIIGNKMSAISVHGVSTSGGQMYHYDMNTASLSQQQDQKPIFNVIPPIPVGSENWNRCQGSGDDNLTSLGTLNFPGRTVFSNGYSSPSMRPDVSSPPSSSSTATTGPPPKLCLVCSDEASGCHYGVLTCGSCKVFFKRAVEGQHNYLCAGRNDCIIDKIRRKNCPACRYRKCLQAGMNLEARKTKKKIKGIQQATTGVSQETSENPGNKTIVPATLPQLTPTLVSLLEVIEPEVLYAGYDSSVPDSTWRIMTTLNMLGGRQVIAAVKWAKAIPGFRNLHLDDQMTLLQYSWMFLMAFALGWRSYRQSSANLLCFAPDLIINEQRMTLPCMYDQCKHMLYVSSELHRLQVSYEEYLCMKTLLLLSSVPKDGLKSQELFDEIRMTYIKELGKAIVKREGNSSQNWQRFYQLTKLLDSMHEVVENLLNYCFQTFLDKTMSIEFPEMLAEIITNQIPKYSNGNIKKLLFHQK
How it was run: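 Reporter read-out: fluorescence intensity following 2 h room-temperature LiveBLAzer B/G FRET substrate loading. Prior step: GR-bla HeLa cells held 4 h, then treated 18 h at 37 C.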

[10] = target: Glucocorticoid receptor (Homo sapiens) (UniProt P04150); experiment: qHTS assay to identify small molecule antagonists of the glucocorticoid receptor (GR) signaling pathway (AID 720692; active = well fitted inhibition curve with a large enough effect in the signal ratio in the repeat runs, not every such curve was filed as active; the % refers to the signal ratio)
How it was run: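 Dexamethasone (5 nM final) stimulated a stably integrated GRE-beta-lactamase reporter in HeLa cells during 18 h co-incubation with compounds; signal was quantified as fluorescence intensity of B/G FRET substrate after 2 h.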

Measured: Potency

O=[N+]([O-])c1ccc(O)cc1
not listed: [9] | [10]
inactive: all other assays above

C/C=C/c1ccc(O)c(OC)c1
not listed: [9] | [10]
inactive: all other assays above

COC(=O)C1CCC(C(=O)OC)CC1 (stereo not given)
inactive: [1] | [2] | [3] | [4] | [5] | [6]

C=C(C)C(N)=O
not listed: [8] | [9] | [10]
inactive: all other assays above

O=C(O)Cc1cccc2ccccc12
not listed: [9] | [10]
inactive: all other assays above

CCn1cc(C(=O)O)c(=O)c2ccc(C)nc21
not listed: [9] | [10]
inactive: all other assays above

C#C[C@]1(O)CC[C@H]2[C@@H]3CCC4=CC(=O)CC[C@@H]4[C@H]3CC[C@@]21CC
not listed: [10]
inactive: all other assays above

CC1(C)O[C@@H]2[C@@H](CO[C@@]3(COS(N)(=O)=O)OC(C)(C)O[C@@H]23)O1
not listed: [9] | [10]
inactive: all other assays above

Cc1c(N(C)CS(=O)(=O)O)c(=O)n(-c2ccccc2)n1C
not listed: [8] | [9] | [10]
inactive: all other assays above

CCOC(=O)C(C)(C)Oc1ccc(Cl)cc1
inactive: all assays above

CCN(CC)CCOC(=O)c1ccc(N)cc1
inactive: [1] | [2] | [3] | [4] | [5] | [6]

O=C1OC(c2ccc(O)cc2)(c2ccc(O)cc2)c2ccccc21
not listed: [9] | [10]
inactive: all other assays above

CC(=O)/C=C/C1=C(C)CCCC1(C)C
not listed: [8] | [9] | [10]
inactive: all other assays above

C[C@]12C=CC(=O)C=C1CC[C@@H]1[C@@H]2C(=O)C[C@@]2(C)[C@H]1CC[C@]2(O)C(=O)CO
not listed: [9] | [10]
inactive: all other assays above

CN(C)C=O
not listed: [9] | [10]
inactive: all other assays above

CC(C)CC(C)CC(O)CC(C)C (stereo not given)
inactive: [1] | [2] | [3] | [4] | [5] | [6]

COc1ccccc1NC(=O)CC(C)=O
not listed: [9] | [10]
inactive: all other assays above

COc1cc(O)c(C(=O)c2ccccc2)cc1S(=O)(=O)O
not listed: [9] | [10]
inactive: all other assays above

O=c1c(-c2ccc(O)cc2)coc2cc(O)cc(O)c12
inactive: [1] | [2] | [3] | [4] | [5] | [6]

NC(=O)N1c2ccccc2C=Cc2ccccc21
not listed: [9] | [10]
inactive: all other assays above

CO[C@H]1C=CO[C@@]2(C)Oc3c(C)c(O)c4c(O)c(c(/C=N/N5CCN(C)CC5)c(O)c4c3C2=O)NC(=O)/C(C)=C\C=C[C@H](C)[C@H](O)[C@@H](C)[C@@H](O)[C@@H](C)[C@H](OC(C)=O)[C@@H]1C
not listed: [8] | [9] | [10]
inactive: all other assays above

Cc1cccc2ccccc12
not listed: [9] | [10]
inactive: all other assays above

C[C@]12CC[C@@H]3c4ccc(O)cc4CC[C@H]3[C@@H]1CCC2=O
not listed: [9] | [10]
inactive: all other assays above
